# Results from paper PMC5540273 (PLoS ONE, 2017).
# Assays:
# Conditions in all cases: concentration: 1 μM, replicates: in singlicate; n = 1
# EPHB3 = tested on: EPHB3
# EPHB4 = tested on: EPHB4
# EPHB6 = tested on: EPHB6
# ERBB2 = tested on: ERBB2
# ERBB3 = tested on: ERBB3
# ERBB4 = tested on: ERBB4
# ERK1 = tested on: T1, ERK1
# T1 construct: gene MAPK3
# ERK2 = tested on: T2, ERK2
# T2 construct: gene MAPK1
# ERK3 = tested on: T3, ERK3
# T3 construct: gene MAPK6
# ERK4 = tested on: T4, ERK4
# T4 construct: gene MAPK4
# ERK5 = tested on: T5, ERK5
# T5 construct: gene MAPK7
# ERK8 = tested on: T6, ERK8
# T6 construct: gene MAPK15
# ERN1 = tested on: ERN1
# FAK = tested on: T7, FAK
# T7 construct: gene PTK2
# FER = tested on: FER
# FES = tested on: FES
# FGFR1 = tested on: FGFR1
# FGFR2 = tested on: FGFR2
# FGFR3 = tested on: FGFR3
# FGFR4 = tested on: FGFR4
# 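Also: KINOMEscan kinase panel screen.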
compound,measurement,setting,value
CCS(=O)(=O)c1ccc(OC)c(Nc2ncc(-c3ccc(F)cc3)o2)c1.Cl [GW591947],%Inh,EPHB3,0%
same,%Inh,EPHB4,0%
same,%Inh,EPHB6,0%
same,%Inh,ERBB2,13%
same,%Inh,ERBB3,0%
same,%Inh,ERBB4,0%
same,%Inh,ERK1,8%
same,%Inh,ERK2,7%
same,%Inh,ERK3,13%
same,%Inh,ERK4,21%
same,%Inh,ERK5,0%
same,%Inh,ERK8,0%
same,%Inh,ERN1,8%
same,%Inh,FAK,0%
same,%Inh,FER,29%
same,%Inh,FES,0%
same,%Inh,FGFR1,3%
same,%Inh,FGFR2,0%
same,%Inh,FGFR3,0%
same,%Inh,FGFR4,12%
COc1cc2ncn(-c3cc(OCCCc4ccccc4)c(C(N)=O)s3)c2cc1OC [GSK205189],%Inh,EPHB3,0%
same,%Inh,EPHB4,6%
same,%Inh,EPHB6,39%
same,%Inh,ERBB2,12%
same,%Inh,ERBB3,0%
same,%Inh,ERBB4,0%
same,%Inh,ERK1,5%
same,%Inh,ERK2,3%
same,%Inh,ERK3,0%
same,%Inh,ERK4,0%
same,%Inh,ERK5,0%
same,%Inh,ERK8,3%
same,%Inh,ERN1,0%
same,%Inh,FAK,0%
same,%Inh,FER,10%
same,%Inh,FES,0%
same,%Inh,FGFR1,0%
same,%Inh,FGFR2,9%
same,%Inh,FGFR3,16%
same,%Inh,FGFR4,0%
OCCCNc1nccc(-c2c(-c3cccc(C(F)(F)F)c3)nn3cc(C(F)(F)F)ccc23)n1 [GW630813],%Inh,EPHB3,0%
same,%Inh,EPHB4,10%
same,%Inh,EPHB6,0%
same,%Inh,ERBB2,19%
same,%Inh,ERBB3,12%
same,%Inh,ERBB4,40%
same,%Inh,ERK1,0%
same,%Inh,ERK2,0%
same,%Inh,ERK3,0%
same,%Inh,ERK4,0%
same,%Inh,ERK5,0%
same,%Inh,ERK8,0%
same,%Inh,ERN1,0%
same,%Inh,FAK,0%
same,%Inh,FER,8%
same,%Inh,FES,0%
same,%Inh,FGFR1,0%
same,%Inh,FGFR2,0%
same,%Inh,FGFR3,0%
same,%Inh,FGFR4,0%
CCn1c(-c2nonc2N)nc2ccccc21 [SB-693162/GW549034],%Inh,EPHB3,0%
same,%Inh,EPHB4,0%
same,%Inh,EPHB6,45%
same,%Inh,ERBB2,0%
same,%Inh,ERBB3,4%
same,%Inh,ERBB4,0%
same,%Inh,ERK1,0%
same,%Inh,ERK2,10%
same,%Inh,ERK3,0%
same,%Inh,ERK4,0%
same,%Inh,ERK5,0%
same,%Inh,ERK8,1%
same,%Inh,ERN1,26%
same,%Inh,FAK,8%
same,%Inh,FER,0%
same,%Inh,FES,0%
same,%Inh,FGFR1,0%
same,%Inh,FGFR2,7%
same,%Inh,FGFR3,14%
same,%Inh,FGFR4,0%
Cc1c(Cn2c(C)nn3c(=O)cc(N4CCO[C@H](C)C4)nc23)cccc1C(F)(F)F [GSK2373690],%Inh,EPHB3,10%
same,%Inh,EPHB4,0%
same,%Inh,EPHB6,0%
same,%Inh,ERBB2,7%
same,%Inh,ERBB3,0%
same,%Inh,ERBB4,32%
same,%Inh,ERK1,17%
same,%Inh,ERK2,14%
same,%Inh,ERK3,10%
same,%Inh,ERK4,2%
same,%Inh,ERK5,0%
same,%Inh,ERK8,0%
same,%Inh,ERN1,10%
same,%Inh,FAK,0%
same,%Inh,FER,20%
same,%Inh,FES,0%
same,%Inh,FGFR1,5%
same,%Inh,FGFR2,1%
same,%Inh,FGFR3,18%
same,%Inh,FGFR4,3%
CCC(=O)c1c(-c2ccccc2)c2cc(Cl)ccc2c(=O)n1Cc1ccc(C(=O)O)cc1,%Inh,EPHB3,5%
same,%Inh,EPHB4,0%
same,%Inh,EPHB6,0%
same,%Inh,ERBB2,16%
same,%Inh,ERBB3,0%
same,%Inh,ERBB4,0%
same,%Inh,ERK1,0%
same,%Inh,ERK2,5%
same,%Inh,ERK3,0%
same,%Inh,ERK4,0%
same,%Inh,ERK5,0%
same,%Inh,ERK8,0%
same,%Inh,ERN1,0%
same,%Inh,FAK,0%
same,%Inh,FER,0%
same,%Inh,FES,5%
same,%Inh,FGFR1,0%
same,%Inh,FGFR2,0%
same,%Inh,FGFR3,0%
same,%Inh,FGFR4,0%
